Measurements reported in article PMC11062922 (Nature Chemical Biology, 2023).
Like-named read-outs stand apart in the source and are kept apart here.

Experiments:
Set-up in all cases: species or system human, MV4-11 + K-562 + COLO205 + SK-N-BE2 + OVCAR-8
[1] = test system: HSPE1; details: read-out: apparent Kd, n = 1
[2] = test system: PGK1; details: read-out: apparent Kd, compound concentrations: 100 nM and 1000 nM (sheet 'Samples'), n = 1
[3] = test system: PKM; details: read-out: apparent Kd, compound concentrations: 100 nM and 1000 nM (sheet 'Samples'), n = 1
[4] = test system: RAN; details: read-out: apparent Kd; compound concentrations: 100 nM and 1000 nM (sheet 'Samples'), CATDS: 0.17121500690258801; n = 1
[5] = test system: NQO2; details: read-out: apparent Kd; compound concentrations:100 nM and 1000 nM (sheet 'Samples'); n = 1
[6] = test system: TGFBR1; details: read-out: apparent Kd; compound concentrations: 100 nM and 1000 nM (sheet 'Samples'), CATDS: 0.31893275464491699; n = 1
[7] = test system: IRAK3; details: read-out: apparent Kd; compound concentrations:100 nM and 1000 nM (sheet 'Samples'); n = 1
[8] = test system: STK16; details: read-out: apparent Kd; compound concentrations:100 nM and 1000 nM (sheet 'Samples'); n = 1
[9] = test system: GSK3A; details: read-out: apparent Kd, n = 1
[10] = test system: GSK3B; details: read-out: apparent Kd, n = 1
[11] = test system: IARS; details: read-out: apparent Kd; compound concentrations:100 nM and 1000 nM (sheet 'Samples'); n = 1
[12] = test system: HSP90B1; details: read-out: apparent Kd, n = 1
[13] = test system: ILK; details: read-out: apparent Kd; compound concentrations:100 nM and 1000 nM (sheet 'Samples'); n = 1
[14] = test system: ICK; details: read-out: apparent Kd; compound concentrations: 100 nM and 1000 nM (sheet 'Samples'), CATDS: 0.173475626531951; n = 1
[15] = test system: PRKCD; details: read-out: apparent Kd, compound concentrations: 100 nM and 1000 nM (sheet 'Samples'), n = 1
[16] = test system: PRKCQ; details: read-out: apparent Kd, compound concentrations: 100 nM and 1000 nM (sheet 'Samples'), n = 1
[17] = test system: PKN3; details: read-out: apparent Kd; compound concentrations:100 nM and 1000 nM (sheet 'Samples'); n = 1
[18] = test system: PRKX; details: read-out: apparent Kd; compound concentrations:100 nM and 1000 nM (sheet 'Samples'); n = 1
[19] = test system: ROCK2; details: read-out: apparent Kd; compound concentrations:100 nM and 1000 nM (sheet 'Samples'); n = 1
[20] = test system: PIK3CD; details: read-out: apparent Kd; compound concentrations:100 nM and 1000 nM (sheet 'Samples'); n = 1
[21] = test system: TAOK3; details: read-out: apparent Kd; compound concentrations:100 nM and 1000 nM (sheet 'Samples'); n = 1
[22] = test system: PRKCA; details: read-out: apparent Kd; compound concentrations: 100 nM and 1000 nM (sheet 'Samples'), CATDS: 0.213712947404604; n = 1
[23] = test system: PRKCB; details: read-out: apparent Kd; compound concentrations: 100 nM and 1000 nM (sheet 'Samples'), CATDS: 0.109320974178185; n = 1
[24] = test system: RPS6KA6; details: read-out: apparent Kd; compound concentrations: 100 nM and 1000 nM (sheet 'Samples'), CATDS: 0.131410075991204; n = 1
[25] = test system: PIK3CB; details: read-out: apparent Kd; compound concentrations:100 nM and 1000 nM (sheet 'Samples'); n = 1
[26] = test system: HSP90AA1; details: read-out: apparent Kd; compound concentrations: 100 nM and 1000 nM (sheet 'Samples'), CATDS: 0.146358991547622; n = 1
[27] = compound concentrations:100 nM and 1000 nM (sheet 'Samples')

Cn1cc(C2=C(c3cn(C)c4ccccc34)C(=O)NC2=O)c2ccccc21 [RO0317208-000]
potency estimated from few doses ([1]; compound concentrations: 100 nM and 1000 nM (sheet 'Samples'), CATDS: 0.26304172030338102): 0.475 µM
potency estimated from few doses ([2]; CATDS: 0.76516694172770505): 0.047 µM
potency estimated from few doses ([3]; CATDS: 0.19798813046119201): 1.12 µM
potency estimated from few doses [4]: 1.97 µM

Fc1ccc(-c2c(-c3ccccn3)nc3n2CCS3)cc1 [SKF-104365]
potency estimated from few doses [1, 27]: 0.149 µM
potency estimated from few doses [5]: 1.34 µM
potency estimated from few doses [6]: 0.537 µM

COc1cc(C=NNc2ncnc3c2cnn3-c2ccccc2)ccc1O [GW513184X]
potency estimated from few doses [7]: 1.31 µM
potency estimated from few doses [8]: 1.95 µM

Nc1n[nH]c2nnc(-c3ccccc3)c(-c3ccccc3)c12 [GW554060X]
potency estimated from few doses [9, 27]: 0.424 µM
potency estimated from few doses [10, 27]: 0.833 µM

CN1CCN(Cc2ccc(-c3cc4ncnc(Nc5ccc(OCc6cccc(F)c6)c(Cl)c5)c4s3)o2)CC1 [GW784684X]
potency estimated from few doses [11]: 1.61 µM

Cl.Cn1cc(C2=C(c3ccc(N)cc3)C(=O)NC2=O)c2ccccc21 [RO0317373-001]
potency estimated from few doses ([9]; compound concentrations: 100 nM and 1000 nM (sheet 'Samples'), CATDS: 1): 0.866 µM

COC(=O)Nc1nc2cc(Oc3ccc(NC(=O)Nc4cc(C(F)(F)F)ccc4Cl)cc3)ccc2[nH]1.Cl [GW697465A]
potency estimated from few doses [12, 27]: 1.22 µM
potency estimated from few doses [13]: 2.22 µM

Cn1cc(C2=C(c3cn(CCO)c4ccccc34)C(=O)NC2=O)c2ccccc21 [RO0318036-000]
potency estimated from few doses ([9]; compound concentrations: 100 nM and 1000 nM (sheet 'Samples'), CATDS: 0.34431860248680501): 0.263 µM
potency estimated from few doses ([10]; compound concentrations: 100 nM and 1000 nM (sheet 'Samples'), CATDS: 0.35306232464093901): 0.252 µM
potency estimated from few doses [14]: 1.12 µM
potency estimated from few doses ([15]; CATDS: 0.14509929843566999): 1.97 µM
potency estimated from few doses ([16]; CATDS: 0.15135413462946001): 1.7 µM

COc1cc(C2=NC(c3ccc(Cl)cc3F)C(C(=O)Nc3ccc4[nH]ncc4c3)=C(C)N2)ccn1.O=C(O)C(F)(F)F (centres unmarked) [GSK534911A]
potency estimated from few doses [12, 27]: 1.11 µM
potency estimated from few doses [17]: 1.83 µM
potency estimated from few doses [18]: 1.32 µM
potency estimated from few doses [19]: 0.22 µM

COc1cccc(C2=C(Nc3cc(Cl)c(O)c(Cl)c3)C(=O)NC2=O)c1 [SB-390767]
potency estimated from few doses [9, 27]: 0.528 µM
potency estimated from few doses [10, 27]: 1.09 µM
potency estimated from few doses [20]: 0.191 µM
potency estimated from few doses [21]: 1.11 µM

COc1cccc(C2=C(Nc3ccc(Cl)c(C(=O)O)c3)C(=O)NC2=O)c1 [SB-390769]
potency estimated from few doses [9, 27]: 0.323 µM
potency estimated from few doses [10, 27]: 0.644 µM

Cn1cc(C2=C(c3cn(CCCCCN)c4ccccc34)C(=O)NC2=O)c2ccccc21 [RO0317843-000]
potency estimated from few doses ([9]; compound concentrations: 100 nM and 1000 nM (sheet 'Samples'), CATDS: 0.120915323717963): 0.5 µM
potency estimated from few doses ([10]; compound concentrations: 100 nM and 1000 nM (sheet 'Samples'), CATDS: 0.12552661641342699): 0.455 µM
potency estimated from few doses [22]: 0.159 µM
potency estimated from few doses [23]: 0.666 µM
potency estimated from few doses ([15]; CATDS: 0.13254198888423899): 0.398 µM
potency estimated from few doses ([16]; CATDS: 0.26439518938370499): 0.114 µM
potency estimated from few doses [24]: 0.407 µM

[2H]C([2H])(c1cccc(C(F)(F)F)c1C)n1ccn2c(=O)cc(N3CCOCC3)nc12 [GSK2289044B]
potency estimated from few doses [12, 27]: 0.112 µM
potency estimated from few doses [25]: 0.016 µM

Cn1cc(C2=C(c3ccccc3C(F)(F)F)C(=O)NC2=O)c2ccccc21 [RO0317717-000]
potency estimated from few doses [26]: 1.69 µM
potency estimated from few doses ([12]; compound concentrations: 100 nM and 1000 nM (sheet 'Samples'), CATDS: 0.15036452413929899): 1.53 µM
potency estimated from few doses ([1]; compound concentrations: 100 nM and 1000 nM (sheet 'Samples'), CATDS: 0.26644464467786899): 0.337 µM
potency estimated from few doses ([2]; CATDS: 0.56711536004942897): 0.0871 µM
potency estimated from few doses ([3]; CATDS: 0.16665150952337399): 1.09 µM
